Several values for one entry are separate records, joined by “and”; a condition that tells them apart may be missing. Equal entries are not always repeated. This is part of a sample that, as a whole, favours compounds with a hit. Of some 83,000 tested, about 20% had one in any assay.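 Cell lines were cultured in 96-well plates, exposed to a single compound concentration, and assessed for percent growth 48 hours later.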 Activity calls are given as the source filed them. Rule for the calls: active = growth percent below 10; inactive = the rest.
Columns and labels:
Assay in all cases: NCI-60 one-dose screen, 48 h (100 = growth as untreated, 0 = no growth, -100 = all killed)
Settings in all cases: 10 µM unless noted
[1] = system: SR leukemia
[2] = system: RPMI-8226 leukemia
[3] = system: OVCAR-8 ovarian
[4] = system: OVCAR-5 ovarian
[5] = system: OVCAR-4 ovarian
[6] = system: SK-OV-3 ovarian
[7] = system: IGROV1 ovarian
[8] = system: OVCAR-3 ovarian
[9] = system: HS 578T breast
[10] = system: NCI/ADR-RES ovarian

Structure (SMILES)	growth [1]	growth [2]	growth [3]	growth [4]	growth [5]	growth [6]	growth [7]	growth [8]	growth [9]	growth [10]
COc1ccc(C(=O)C[n+]2cccc3c4ccccc4ccc32)cc1	34.4% (inactive)	25.2% (inactive)	25.9% (inactive)	58.3% (inactive)	33.4% (inactive)	50.1% (inactive)	67.4% (inactive)	51.7% (inactive)	58.9% (inactive)	97.7% (inactive)
COc1ccc(-c2cc(C(=O)N=Nc3c(O)[nH]c4ccc(Cl)cc34)c3ccccc3n2)cc1	53.1% (inactive)	102% (inactive)	22.1% (inactive)	42.5% (inactive)	23.7% (inactive)	78.1% (inactive)	-18.8% (active)	44.2% (inactive)	77.6% (inactive)	28.7% (inactive)
CC[C@]12C=CCN3CC[C@]4(C(=C(C(=O)OC)C1)Nc1cc(OC)c([C@@H]5[C@H]6O[C@H]6[C@@]6(CC)CC(C(=O)OC)=C7Nc8cc(OC)ccc8[C@@]78CCN5[C@@H]68)cc14)[C@@H]32	5.93% (active)	24.2% (inactive)	53.1% (inactive)	93.2% (inactive)	59.8% (inactive)	116% (inactive)	64% (inactive)	55.8% (inactive)	87.2% (inactive)	80.8% (inactive)
COc1cc(NC(=O)C(C)C)ccc1C(=O)NC(=S)Nc1ccc(S(N)(=O)=O)cc1	111% (inactive)	107% (inactive)	79.3% (inactive)	110% (inactive)	98.5% (inactive)	112% (inactive)	97.2% (inactive)	92% (inactive)	86.2% (inactive)	102% (inactive)
COc1cncc(-c2ccc3ncnc(N4CCc5ccc(Cl)cc54)c3c2)c1	3.37% (active)	-21.2% (active)	39.4% (inactive)	30% (inactive)	32% (inactive)	27.4% (inactive)	-63.4% (active)	55.4% (inactive)	20.1% (inactive)	1.41% (active)
COc1ccccc1NC(=O)c1ccc(NC(=O)CCl)s1	2.06% (active)	-37.4% (active)	-61% (active)	2.87% (active)	65.2% (inactive)	-4.26% (active)	-63.9% (active)	1.97% (active)	18.3% (inactive)	2.28% (active)
Nc1nc2cc(-c3ccc4ncnc(NCc5ccccc5)c4c3)ccc2o1	-44.9% (active)	10.6% (inactive)	2.26% (active)	22.1% (inactive)	-75.2% (active)	-5.93% (active)	-68.5% (active)	-31.5% (active)	-34.8% (active)	2.3% (active)
Cc1cc(Cl)ccc1NC(=O)Nc1ccc(-c2ccc3c(c2)NC(=O)/C3=C\c2ccc[nH]2)cc1	69.3% (inactive)	100% (inactive)	104% (inactive)	108% (inactive)	84.7% (inactive)	125% (inactive)	96.2% (inactive)	119% (inactive)	102% (inactive)	104% (inactive)
O=C1Nc2cc(-c3ccc(NS(=O)(=O)c4ccc(F)c(Cl)c4)cc3)ccc2/C1=C/c1ccc[nH]1	6.77% (active)	21.4% (inactive)	34.9% (inactive)	19.7% (inactive)	26.4% (inactive)	39.6% (inactive)	45.9% (inactive)	56.9% (inactive)	45.6% (inactive)	29.7% (inactive)
O=C1Nc2ccc(F)cc2/C1=C/C(=O)c1cc2ccccc2oc1=O	42.1% (inactive)	78.8% (inactive)	105% (inactive)	113% (inactive)	89.1% (inactive)	88.7% (inactive)	105% (inactive)	85.9% (inactive)	101% (inactive)	103% (inactive)
COc1cc(/C=C/C(=O)c2cnn(-c3cc(=O)[nH]c4ccccc34)c2C)cc(OC)c1OC	-3.34% (active)	-11.6% (active)	-18.1% (active)	-3.98% (active)	39.4% (inactive)	9.66% (active)	6.78% (active)	8.06% (active)	35.5% (inactive)	42.2% (inactive)
CC1(C)CC(=O)C2=C(C1)OC(N)=C(c1nc3ccccc3[nH]1)C2c1ccc(Cl)cc1 (stereo not given)	41.4% (inactive) and 97.8% (inactive)	45.8% (inactive) and 109% (inactive)	69.2% (inactive) and 108% (inactive)	101% (inactive) and 118% (inactive)	57.6% (inactive) and 109% (inactive)	111% (inactive) and 108% (inactive)	62.3% (inactive) and 108% (inactive)	47.8% (inactive) and 78.4% (inactive)	6.8% (active) and 119% (inactive)	78% (inactive) and 109% (inactive)

Reference: PubChem BioAssay (NCI)
